# Measured values from PubChem BioAssay (EPA / NIEHS).
# Inconclusive results are not listed. The source made the active and inactive calls. How the source made its calls, unless noted: active means hit-call score of the fitted dose curve at least 0.9, where 1 is the maximum; inconclusive means response in the unintended direction; inactive means score below 0.9.
# Columns and labels:
# [1] = biological target: human Thromboxane A2 Receptor (TXA2), TBXA2R (gene 6915) (UniProt P21731); test: NVS_GPCR_hTXA2: NovaScreen (NVS) G Protein-Coupled Receptor Assay for human Thromboxane A2 Receptor (TXA2) (AID 2283282);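 further: actives reduce bound radioligand signal relative to DMSO baseline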
# Procedure, shortened: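 Biochem binding, human platelets, cell-free; competitive radioligand displacement; 1 h; filter radiodetection. 25 uM duplicate primary, conc. series secondary; DMSO neg. ctrl.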
# [2] = STM_H9_OrnCyssISnorm_ratio: Stemina devTOX quickPredict H9 human embryonic stem cell (hESC)-based Assay for Ornithine (ORN):Cystine (CYSS) Ratio (AID 2283714)
# Procedure, shortened: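 Ratio of internal-standard-normalized ornithine to cystine, measured by UPLC-HRMS in spent media from the last 24 h. H9 cells kept pluripotent, dosed 72 h with daily media and compound renewal; DMSO 0.1% serves as baseline.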
# [3] = CCTE_Shafer_MEA_dev_AB: CCTE's Alamar Blue Assay for Cytotoxicity in the Neural Network Formation Assay, Shafer Lab (AID 2284083);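 further: resazurin reduction fluorescence as viability of cultured neurons; twelve days of exposure from plating with re-dosing on DIV 5 and 9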
# Procedure, shortened: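 Rat cortical primary cultures, 1.5 x 10^5 cells/well on MEA; continuous compound exposure over 12 days of network development, re-dosed with full medium change DIV 5 and 9. Alamar Blue fluorescence; loss of signal = cytotoxicity vs DMSO baseline.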
# [4] = biological target: Sodium channel protein type 1 subunit alpha (Rattus norvegicus) (UniProt P04774); test: NVS_IC_rNaCh_site2: NovaScreen (NVS) Ion Channel Assay for rat Sodium Channel, Site 2 (NaCh) (AID 2283322);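 further: hit means loss of radioligand binding signal relative to DMSO so AC50 marks displacement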
# Procedure, shortened: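 Initial duplicate single-point testing at 25 uM, followed by concentration-response runs for actives. Binding of radioligand to rat forebrain membranes quantified after 1 h via filter-based radiodetection.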
# PGR (gene 5241) = PGR (gene 5241) (UniProt P06401); test: NVS_NR_hPR: NovaScreen (NVS) Nuclear Receptor Binding Assay for human Progestron Receptor (PR) (AID 2283360);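 further: active means loss of bound radioligand signal versus DMSO baseline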
# Procedure, shortened: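 Cell-free radioligand binding using receptor protein extracted from T47D cells, read by scintillation counting 18 hours after dosing. Loss of signal relative to DMSO baseline indicates displacement; primary screen single concentration 25 uM in duplicate, actives followed in concentration series.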
# [5] = biological target: chicken Estrogen Receptor (ESR1), ESR1 (gene 396099) (UniProt P06212); test: ATG_chERa_XSP1: Attagene TRANS-FACTORIAL Multi-Species (XSP1) HepG2 Assay for chicken Estrogen Receptor (ESR1) (AID 2283779)
# Procedure, shortened: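 Trans-activation of an exogenous chicken ERα–Gal4 chimera read as reporter transcript (RT-PCR, fluorescent labeling, capillary electrophoresis) after 24 h compound exposure of transfected HepG2; medium held 3 nM 6-alpha-fluorotestosterone. Positive-direction fit against DMSO.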
# [6] = system: turtle Estrogen Receptor (ESR1), gene 101933533; test: ATG_trERa_XSP1: Attagene TRANS-FACTORIAL Multi-Species (XSP1) HepG2 Assay for turtle Estrogen Receptor (ESR1) (AID 2283781)
# Procedure, shortened: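 Transactivation measured 24 h post-dose as reporter mRNA (RT-PCR, fluorescent capillary electrophoresis) from an NR-Gal4 turtle ER construct in HepG2. Medium included 3 nM 6-alpha-fluorotestosterone; increase over DMSO fitted.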
# [7] = biological target: zebrafish Thyroid Hormone Receptor alpha (TRa), thraa (gene 30670) (UniProt Q98867); test: ATG_zfTRa_XSP1: Attagene TRANS-FACTORIAL Multi-Species (XSP1) HepG2 Assay for zebrafish Thyroid Hormone Receptor alpha (TRa) (AID 2283807)
# Procedure, shortened: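 Reporter transcripts driven by a chimeric zebrafish TRa–Gal4 protein were measured by RT-PCR with fluorescent labelling and capillary electrophoresis. These came from transiently transfected HepG2 cells after 24 h chemical exposure, with 3 nM 6-alpha-fluorotestosterone added; baseline was DMSO.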
# [8] = system: zebrafish Estrogen Receptor (ER2b), gene 317733; test: ATG_zfER2b_XSP2: Attagene TRANS-FACTORIAL Multi-Species (XSP2) HepG2 Assay for zebrafish Estrogen Receptor (ER2b) (AID 2283823);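 further: fitted upward as reporter gain over DMSO so potency reflects activation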
# Procedure, shortened: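 In this multiplexed trans-activation format, HepG2 cells expressing exogenous NR-Gal4 fusions drive GAL4-UAS reporters. Exposure lasts 24 h, and reporter mRNA induction is read by RT-PCR with capillary electrophoresis detection.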
# [9] = ATG_M_32_XSP2: Attagene TRANS-FACTORIAL Multi-Species (XSP2) HepG2 Assay for M19 Transcription Factor (Internal Marker) (AID 2283826)
# Procedure, shortened: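 Total RNA is taken from compound-treated HepG2 cells after 24 h and reverse-transcribed; reporter cDNA is PCR-amplified, end-labelled with 6-FAM, digested with HpaI for 2h at 37 C and sized by capillary electrophoresis. Activity is fitted in the positive direction against DMSO.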
# [10] = biological target: zebrafish Thyroid Hormone Receptor alpha (TRa), thraa (gene 30670) (UniProt Q98867); test: ATG_zfTRa_XSP2: Attagene TRANS-FACTORIAL Multi-Species (XSP1) HepG2 Assay for zebrafish Thyroid Hormone Receptor alpha (TRa) (AID 2283832);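 further: actives raise zebrafish TRa-Gal4 reporter transcript above DMSO baseline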
# Procedure, shortened: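 Multiplexed TRANS reporter format in HepG2; the medium also contained 3 nM 6-alpha-fluorotestosterone and 1.5 nM norgestrel. Reporter mRNA after 24 h read by RT-PCR and capillary electrophoresis, scored as induction over DMSO.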
# [11] = biological target: human Thyroid hormone Receptor beta (TRb), THRB (gene 7068) (UniProt P10828); test: ATG_hTRb_XSP2: Attagene TRANS-FACTORIAL Multi-Species (XSP2) HepG2 Assay for human Thyroid hormone Receptor beta (TRb) (AID 2283840);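 further: actives raise reporter mRNA so potency reflects agonist-like gain of signal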
# Procedure, shortened: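 In this cell-based multiplex, HepG2 liver cells carrying transfected GAL4-UAS reporter constructs are exposed to chemical for 24 hours, then reporter transcripts are measured by RT-PCR with capillary electrophoresis, scored as gain of signal against DMSO.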
# [12] = CEETOX_H295R_ANDR: CeeTox H295R High-throughput Steroidogenesis Assay for Androstenedione (ANDR) (AID 2283436; active means hit-call score of the fitted dose curve at least 0.9, where 1 is the maximum; inactive means score below 0.9); conditions: actives raise or lower the signal
# Procedure, shortened: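 Medium from 48 h chemical-treated H295R adrenal cells was extracted with MTBE and androstenedione measured by LC-MS/MS. Activity was fit in both directions relative to DMSO. Cytotoxic concentrations were re-tested after dilution until MTT viability reached ≥70%.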
# [13] = CEETOX_H295R_TESTO: CeeTox H295R High-throughput Steroidogenesis Assay for Testosterone (TESTO) (AID 2283457; active means hit-call score of the fitted dose curve at least 0.9, where 1 is the maximum; inactive means score below 0.9); conditions: actives raise or lower the signal
# Procedure, shortened: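 Testosterone synthesis is assessed in human adrenocortical H295R cells after 48 h of chemical exposure, using HPLC-MS/MS of extracted medium. Activity is fitted in both directions against DMSO control.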
# [14] = biological target: sheep Cyclooxygenase-2 (Cox2), PTGS2 (gene 443460) (UniProt P79208); test: NVS_ENZ_oCOX2: NovaScreen (NVS) Enzymatic Assay for sheep Cyclooxygenase-2 (Cox2) (AID 2283231)
# Procedure, shortened: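 Colorimetric absorbance read-out of COX activity, taken 0.66 hour post-dosing, using native protein from sheep placenta. Single-concentration duplicate screen (25 uM), then singleton concentration-response up to 50 uM for actives.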
# [15] = IUF_NPC1b_proliferation_BrdU_72hr: Leibniz Research Institute for Environmental Medicine (IUF) 72-hour Neural Progenitor Cell Bromodeoxyuridine (BrdU) Proliferation Assay (NPC1b) (AID 2284207; active means hit-call score of the fitted dose curve at least 0.9, where 1 is the maximum; inactive means score below 0.9)
# Procedure, shortened: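 Human fetal cortex-derived (GW 16-19) neural progenitor spheres, 0.25-0.35 mm, one per well in EGF/FGF proliferation medium, exposed to compound for 72 h at 37C, pH 7.2-7.6. BrdU incorporation over the final 16 h read by luminescence ELISA, relative to DMSO.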
# [16] = biological target: mouse Estrogen Receptor alpha (Era), Esr1 (gene 13982) (UniProt P19785); test: NVS_NR_mERa: NovaScreen (NVS) Nuclear Receptor Binding Assay for mouse Estrogen Receptor alpha (Era) (AID 2283378);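 further: hit means loss of bound radioligand signal relative to DMSO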
# Procedure, shortened: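 Test chemicals competed against a specific radioligand for binding to cell-free mouse Era. Duplicate wells at 25 uM were read 18 hours later by filter-based radiodetection, with loss of signal against DMSO scored as activity.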
# IYD (gene 389434) = test: CCTE_GLTED_hIYD: CCTE's human Iodotyrosine Deiodinase (xIYD) Inhibition Assay, Great Lakes Toxicology and Ecology Division (GLTED) Lab (AID 2284317);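 further: cell-free human IYD enzyme made in baculovirus insect cells; iodide freed from monoiodotyrosine measured by cerium arsenite color change at 420 nm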
# Procedure, shortened: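 Iodide liberated from monoiodotyrosine by baculovirus-expressed human IYD over 3 h was determined colorimetrically (Sandell-Kolthoff, 420 nm) after Dowex separation; inhibition is loss of signal versus DMSO.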
# [17] = biological target: Estrogen receptor (Homo sapiens) + Estrogen receptor beta (Homo sapiens) (UniProt P03372+Q92731); test: OT_ER_ERaERb_0480: Odyssey Thera (OT) 8-hour HEK293T Protein-Complementation Assay for Estrogen Receptor-alpha/-beta Heterodimer (AID 2283352)
# Procedure, shortened: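 Increase in mean fluorescence intensity, measured by laser scanning plate cytometry, reported ER-alpha/ER-beta LBD complementation in HEK293T cells after 8 h chemical exposure. DMSO served as baseline; basal signal is low, punctate and cytoplasmic.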
# [18] = biological target: human Phosphatase and Tensin Homolog (PTEN), PTEN (gene 5728) (UniProt P60484); test: NVS_ENZ_hPTEN: NovaScreen (NVS) Enzymatic Assay for human Phosphatase and Tensin Homolog (PTEN) (AID 2283203)
# Procedure, shortened: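 Loss of fluorescent product signal after mobility-shift separation reports PTEN activity, recombinant human enzyme, 1 h after compound addition. Single 25 uM duplicate screen, then concentration-response on actives; DMSO baseline.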
# zebrafish Thyroid Hormone Receptor alpha (TRa), thraa (gene 30670), sequence (Q98867 whole entry, looked up, the tested form may be a part): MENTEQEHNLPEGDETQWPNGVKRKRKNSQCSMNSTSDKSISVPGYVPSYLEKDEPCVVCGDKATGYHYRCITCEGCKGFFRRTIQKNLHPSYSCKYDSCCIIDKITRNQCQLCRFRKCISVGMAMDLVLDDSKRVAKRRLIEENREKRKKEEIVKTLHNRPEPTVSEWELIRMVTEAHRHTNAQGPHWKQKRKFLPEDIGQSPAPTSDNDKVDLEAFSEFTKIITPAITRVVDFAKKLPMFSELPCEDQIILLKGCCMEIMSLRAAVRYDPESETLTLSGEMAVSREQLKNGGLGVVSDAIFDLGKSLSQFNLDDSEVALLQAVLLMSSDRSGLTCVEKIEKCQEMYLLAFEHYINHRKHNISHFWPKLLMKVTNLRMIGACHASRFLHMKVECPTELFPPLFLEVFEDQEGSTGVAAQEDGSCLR
# human Thromboxane A2 Receptor (TXA2), TBXA2R (gene 6915), sequence (P21731 whole entry, looked up): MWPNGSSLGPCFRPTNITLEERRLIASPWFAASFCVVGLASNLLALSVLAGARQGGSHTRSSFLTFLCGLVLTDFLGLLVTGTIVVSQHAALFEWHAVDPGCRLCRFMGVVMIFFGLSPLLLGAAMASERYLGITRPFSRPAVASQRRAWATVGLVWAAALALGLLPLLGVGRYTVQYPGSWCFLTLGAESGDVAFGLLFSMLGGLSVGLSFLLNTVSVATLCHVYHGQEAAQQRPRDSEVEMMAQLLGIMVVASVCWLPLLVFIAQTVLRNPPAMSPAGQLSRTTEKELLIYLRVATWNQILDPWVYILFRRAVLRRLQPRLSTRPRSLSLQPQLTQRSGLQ
# sheep Cyclooxygenase-2 (Cox2), PTGS2 (gene 443460), sequence (P79208 whole entry, looked up): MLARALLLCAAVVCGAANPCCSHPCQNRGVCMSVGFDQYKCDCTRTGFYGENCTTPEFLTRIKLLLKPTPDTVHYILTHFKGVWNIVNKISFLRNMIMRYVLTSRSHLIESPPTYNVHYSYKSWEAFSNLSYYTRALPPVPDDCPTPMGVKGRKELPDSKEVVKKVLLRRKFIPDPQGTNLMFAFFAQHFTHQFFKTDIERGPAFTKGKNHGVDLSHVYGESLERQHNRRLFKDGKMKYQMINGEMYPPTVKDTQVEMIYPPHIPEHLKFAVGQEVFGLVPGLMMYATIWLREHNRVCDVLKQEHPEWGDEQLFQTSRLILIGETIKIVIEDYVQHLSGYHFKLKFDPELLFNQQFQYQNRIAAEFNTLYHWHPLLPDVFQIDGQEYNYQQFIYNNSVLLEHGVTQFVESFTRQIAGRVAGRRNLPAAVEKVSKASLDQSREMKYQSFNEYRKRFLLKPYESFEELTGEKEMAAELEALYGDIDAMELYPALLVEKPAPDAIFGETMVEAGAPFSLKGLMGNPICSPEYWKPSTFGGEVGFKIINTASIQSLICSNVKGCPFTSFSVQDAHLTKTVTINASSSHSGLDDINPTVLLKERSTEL
# chicken Estrogen Receptor (ESR1), ESR1 (gene 396099), sequence (P06212 whole entry, looked up, the tested form may be a part): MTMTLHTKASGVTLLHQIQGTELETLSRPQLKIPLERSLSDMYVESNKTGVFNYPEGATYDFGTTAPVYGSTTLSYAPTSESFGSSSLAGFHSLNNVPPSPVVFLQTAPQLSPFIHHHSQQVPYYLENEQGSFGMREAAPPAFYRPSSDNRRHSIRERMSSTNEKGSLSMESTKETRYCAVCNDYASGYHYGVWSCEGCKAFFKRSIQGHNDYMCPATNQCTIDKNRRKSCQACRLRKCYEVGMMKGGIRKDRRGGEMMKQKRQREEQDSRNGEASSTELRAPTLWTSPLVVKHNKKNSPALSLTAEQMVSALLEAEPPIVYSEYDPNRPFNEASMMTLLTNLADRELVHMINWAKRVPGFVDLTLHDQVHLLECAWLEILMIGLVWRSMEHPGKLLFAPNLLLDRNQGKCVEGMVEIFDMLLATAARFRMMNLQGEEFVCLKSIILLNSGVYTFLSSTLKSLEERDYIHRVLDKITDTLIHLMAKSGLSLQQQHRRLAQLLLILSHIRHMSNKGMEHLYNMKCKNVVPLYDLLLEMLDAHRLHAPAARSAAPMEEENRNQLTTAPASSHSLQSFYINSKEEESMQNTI
# PGR (gene 5241), sequence (P06401 whole entry, looked up): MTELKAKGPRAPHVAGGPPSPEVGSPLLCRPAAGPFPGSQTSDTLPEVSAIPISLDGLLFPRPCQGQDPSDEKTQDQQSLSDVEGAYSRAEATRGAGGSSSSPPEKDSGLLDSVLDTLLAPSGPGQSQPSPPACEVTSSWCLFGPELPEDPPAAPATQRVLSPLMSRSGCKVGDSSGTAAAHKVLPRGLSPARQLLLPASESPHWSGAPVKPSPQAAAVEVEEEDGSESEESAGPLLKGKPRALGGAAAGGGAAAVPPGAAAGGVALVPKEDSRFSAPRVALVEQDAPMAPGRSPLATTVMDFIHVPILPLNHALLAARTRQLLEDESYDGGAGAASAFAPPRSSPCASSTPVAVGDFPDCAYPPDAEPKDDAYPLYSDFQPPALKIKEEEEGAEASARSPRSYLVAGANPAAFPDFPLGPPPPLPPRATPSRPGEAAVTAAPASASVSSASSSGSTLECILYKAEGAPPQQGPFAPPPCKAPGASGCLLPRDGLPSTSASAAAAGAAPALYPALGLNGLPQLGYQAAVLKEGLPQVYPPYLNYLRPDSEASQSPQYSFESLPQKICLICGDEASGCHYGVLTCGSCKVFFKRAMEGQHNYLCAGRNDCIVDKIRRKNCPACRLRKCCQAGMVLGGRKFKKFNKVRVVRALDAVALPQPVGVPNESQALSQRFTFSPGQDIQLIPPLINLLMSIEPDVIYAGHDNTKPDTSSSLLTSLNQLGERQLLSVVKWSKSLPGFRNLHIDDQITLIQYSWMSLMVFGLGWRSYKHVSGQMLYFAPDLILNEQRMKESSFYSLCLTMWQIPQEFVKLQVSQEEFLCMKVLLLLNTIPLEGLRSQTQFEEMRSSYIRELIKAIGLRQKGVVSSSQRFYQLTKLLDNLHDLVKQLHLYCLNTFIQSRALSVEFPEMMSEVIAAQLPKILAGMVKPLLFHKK
# Estrogen receptor (Homo sapiens) + Estrogen receptor beta (Homo sapiens), sequence (P03372 whole entry, looked up, the tested form may be a part): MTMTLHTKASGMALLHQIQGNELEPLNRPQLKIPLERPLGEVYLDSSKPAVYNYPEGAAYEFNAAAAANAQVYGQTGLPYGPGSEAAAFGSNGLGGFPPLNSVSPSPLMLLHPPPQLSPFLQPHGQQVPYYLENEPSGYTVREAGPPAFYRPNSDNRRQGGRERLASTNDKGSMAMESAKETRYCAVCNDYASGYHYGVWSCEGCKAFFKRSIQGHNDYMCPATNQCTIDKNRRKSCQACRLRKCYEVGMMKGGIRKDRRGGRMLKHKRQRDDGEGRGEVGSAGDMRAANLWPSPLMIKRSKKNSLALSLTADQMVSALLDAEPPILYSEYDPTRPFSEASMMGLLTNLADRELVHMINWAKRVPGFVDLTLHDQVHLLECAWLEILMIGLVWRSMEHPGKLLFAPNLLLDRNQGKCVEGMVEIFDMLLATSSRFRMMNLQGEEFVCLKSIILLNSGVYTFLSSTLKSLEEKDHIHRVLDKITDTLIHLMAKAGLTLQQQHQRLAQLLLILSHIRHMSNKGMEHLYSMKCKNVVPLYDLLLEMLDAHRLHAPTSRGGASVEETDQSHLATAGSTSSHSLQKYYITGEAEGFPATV
# Estrogen receptor (Homo sapiens) + Estrogen receptor beta (Homo sapiens), sequence (Q92731 whole entry, looked up, the tested form may be a part): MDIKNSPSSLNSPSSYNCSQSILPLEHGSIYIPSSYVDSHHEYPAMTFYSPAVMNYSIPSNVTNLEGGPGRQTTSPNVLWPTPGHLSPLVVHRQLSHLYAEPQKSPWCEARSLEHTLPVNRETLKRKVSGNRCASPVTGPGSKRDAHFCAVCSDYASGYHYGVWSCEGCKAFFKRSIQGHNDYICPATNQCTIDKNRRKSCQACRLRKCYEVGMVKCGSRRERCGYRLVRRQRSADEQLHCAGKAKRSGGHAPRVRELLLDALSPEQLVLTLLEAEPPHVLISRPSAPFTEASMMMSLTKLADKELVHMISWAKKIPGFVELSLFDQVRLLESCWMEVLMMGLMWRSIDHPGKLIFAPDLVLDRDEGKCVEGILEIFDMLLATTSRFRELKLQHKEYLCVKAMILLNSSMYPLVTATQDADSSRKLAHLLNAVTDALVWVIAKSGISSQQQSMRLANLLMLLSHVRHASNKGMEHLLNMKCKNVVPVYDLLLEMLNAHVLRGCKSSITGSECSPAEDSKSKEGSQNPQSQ
# mouse Estrogen Receptor alpha (Era), Esr1 (gene 13982), sequence (P19785 whole entry, looked up): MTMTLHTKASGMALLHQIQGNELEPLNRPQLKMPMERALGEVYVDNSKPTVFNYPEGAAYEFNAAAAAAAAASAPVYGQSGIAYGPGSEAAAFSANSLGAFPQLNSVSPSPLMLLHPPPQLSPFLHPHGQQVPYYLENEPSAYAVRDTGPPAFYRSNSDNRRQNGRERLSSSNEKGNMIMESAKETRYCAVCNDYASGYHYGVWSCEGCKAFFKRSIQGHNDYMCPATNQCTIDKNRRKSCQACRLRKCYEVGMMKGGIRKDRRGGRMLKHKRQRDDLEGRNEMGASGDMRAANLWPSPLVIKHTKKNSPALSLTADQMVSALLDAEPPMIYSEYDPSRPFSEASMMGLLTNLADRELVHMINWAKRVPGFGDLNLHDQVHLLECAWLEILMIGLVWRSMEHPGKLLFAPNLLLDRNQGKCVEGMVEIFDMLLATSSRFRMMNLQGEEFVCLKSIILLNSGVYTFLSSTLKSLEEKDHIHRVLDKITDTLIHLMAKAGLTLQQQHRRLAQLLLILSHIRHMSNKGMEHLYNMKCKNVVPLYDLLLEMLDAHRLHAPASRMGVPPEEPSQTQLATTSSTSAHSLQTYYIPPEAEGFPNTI
# human Phosphatase and Tensin Homolog (PTEN), PTEN (gene 5728), sequence (P60484 whole entry, looked up): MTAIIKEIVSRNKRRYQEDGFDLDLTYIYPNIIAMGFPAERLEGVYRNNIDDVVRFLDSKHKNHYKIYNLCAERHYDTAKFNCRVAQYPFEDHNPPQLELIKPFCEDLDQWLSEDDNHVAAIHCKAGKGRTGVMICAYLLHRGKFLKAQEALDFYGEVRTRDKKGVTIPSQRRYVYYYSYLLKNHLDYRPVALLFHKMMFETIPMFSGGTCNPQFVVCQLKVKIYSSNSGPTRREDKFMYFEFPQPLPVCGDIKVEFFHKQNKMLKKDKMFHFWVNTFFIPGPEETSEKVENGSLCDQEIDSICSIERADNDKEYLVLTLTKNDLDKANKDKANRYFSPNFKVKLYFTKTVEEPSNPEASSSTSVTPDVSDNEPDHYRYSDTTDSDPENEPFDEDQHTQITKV
structure (smiles),measurement,setting,value
O=c1[nH]c(Cl)c(Cl)cc1Cl,AC50,[1],631 nM (active)
Cc1ccc(OP(=O)(Oc2ccc(C)cc2)Oc2ccc(C)cc2)cc1 (tested in a mixture with another compound),AC50,[2],61.9 µM (active)
same,outcome,[3],inactive
CC1CCCC1.[C-]#[O+].[C-]#[O+].[C-]#[O+].[Mn],outcome,[3],inactive
C[C@]12CC[C@H](O)C[C@H]1CC[C@@H]1[C@@H]2C[C@@H](O)[C@]2(C)[C@@H](C3=CC(=O)OC3)CC[C@]12O,outcome,[4],inactive
same,outcome,PGR (gene 5241),inactive
CC1OC(C)OC(C)O1 (stereo not drawn),outcome,[1],inactive
CC(C)CCCCCCCOC(=O)c1ccccc1C(=O)OCCCCCCCC(C)C,outcome,[5],inactive
same,outcome,[6],inactive
same,outcome,[7],inactive
same,outcome,[8],inactive
same,outcome,[9],inactive
same,outcome,[10],inactive
same,outcome,[11],inactive
CC(C)(C)C(O)C(Oc1ccc(-c2ccccc2)cc1)n1cncn1 (stereo not drawn),outcome,[4],inactive
same,AC50,[12],0.114 µM (active)
same,outcome,[13],inactive
CCc1cc(C)cc(CC)c1-c1c(OC(=O)C(C)(C)C)n2n(c1=O)CCOCC2,outcome,[4],inactive
CNC(=N[N+](=O)[O-])NCC1CCOC1 (stereo not drawn),outcome,[14],inactive
same,outcome,[15],inactive
Oc1ccc(C2(c3ccc(O)cc3)c3ccccc3-c3ccccc32)cc1,AC50,[16],432 nM (active)
CCCCCCCCCCCCCCCC[N+](C)(C)C,AC50,IYD (gene 389434),38.7 µM (active)
O=CNC(N1CCN(C(NC=O)C(Cl)(Cl)Cl)CC1)C(Cl)(Cl)Cl (stereo not drawn),outcome,[14],inactive
same,AC50,[12],50 µM (active)
same,outcome,[13],inactive
c1ccc(P(c2ccccc2)c2ccccc2)cc1,AC50,[17],28.5 µM (active)
CCCCCCCCCCCC#N,outcome,[18],inactive
CC1(C)[C@H](C(=O)O[C@H](C#N)c2cccc(Oc3ccccc3)c2)[C@@H]1C=C(Br)Br,outcome,[15],inactive
